# Reference: PubChem BioAssay
# For some assays here: Entries with a potency or affinity are not part of this list. Active and inactive are the calls of the source. Unless noted, how the calls were made is not given here.
# Experiments:
# [1] = chitosan synthesis blockers in C. neoformans – flow cytometry, Cibacron Brilliant Red staining (AID 1347148); details: Cryptococcus neoformans chitosan, stronger effect = lower value; at 10 µM unless noted;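 further: compound exposure lasted three days at 37 degrees C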
# [2] = compounds altering HSF1 focus formation in cells – imaging, Selleck Cancer Library (AID 1347162; in the data active means plate-normalised HSF1 focus index below about 0.46); details: human cells, HSF1 nuclear foci imaging, at 10 µM; SSMD: measured here: HSF1 foci SSMD mean; cell count: measured here: cell number; plate-normalised HSF1 focus index: stronger effect = lower value
# [3] = compounds altering viability of human ES cells (AID 493140); details: human embryonic stem cell survival screen; stronger effect = higher value;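 further: cells exposed to compounds for four days before counting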
# [4] = P. berghei load reduction in hepatocytes – cell-based, HepG2, luciferase luminescence, HepG2 viability, primary screen (AID 624349; in the data active means parasite load remaining mostly below about 12%, no sharp cut-off; inactive means mostly above about 10%;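 further: 100% = mean of DMSO negative control wells on the same plate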); details: P. berghei liver stage in HepG2, luciferase luminescence, concentration not given here; parasite load remaining: stronger effect = lower value; viability: measured here: HepG2 viability without parasites
# [5] = blockers of polyQ-driven CASP3 activation – cell-based (AID 1583); details: polyglutamine-induced caspase-3 activation, cell assay; stronger effect = higher value;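 tested at 10 µM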
# [6] = yeast 75Q aggregation reduction – 75Q-TubU reporter (AID 1593); details: Yeast 75Q polyglutamine aggregation reporter
# [7] = restoration of touch response, mutant HTT neurons – whole organism, C. elegans mechanosensory neurons, N-terminal huntingtin (AID 1599); details: C. elegans polyQ-huntingtin mechanosensory neurons, stronger effect = higher value
# [8] = blockers of cytochrome c efflux from mitochondria – biochemical, purified mitochondria (AID 1603); details: stronger effect = lower value;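 further: mouse liver mitochondria challenged with calcium chloride; signal normalized to the plate average as 100%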
# [9] = polyglutamine aggregate formation blockers (AID 1604); details: polyglutamine-induced protein aggregation inhibition assay; stronger effect = higher value; tested at 2.5 µM
# [10] = glutamate transport activators, MN-1 cells, MN-1 cell line (AID 1612); details: MN-1 motor neuron cells, stronger effect = higher value;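 further: tested at 1 µM final; 0% = mean of DMSO vehicle wells on each plate; positive means more glutamate uptake than control and negative means less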
# [11] = 75Q-TubH aggregate inhibition, S. cerevisiae, yeast (AID 1616); details: S. cerevisiae 75Q-TubH polyglutamine aggregation suppression; stronger effect = higher value
smiles,measurement,setting,value
COC(=O)[C@H]1[C@@H]2C[C@@H]3c4[nH]c5ccccc5c4CCN3C[C@H]2CC[C@H]1O,fold fluorescence,[1],3.91 [at 141.1 µM] (inactive)
C=C[C@@H]1CN2CCC1C[C@H]2[C@H](O)c1ccnc2ccc(OC)cc12 (stereo partly specified),fold fluorescence,[1],3.61 [at 154.1 µM] (inactive)
CCCCC[C@@H](O)/C=C/[C@H]1[C@@H]2C/C(=C/CCCC(=O)O)O[C@@H]2C[C@@H]1O,fold fluorescence,[1],4.1 (inactive)
CCCCCCCCCCCCCCCC(=O)C1=C(O)[C@H](CO)OC1=O,fold fluorescence,[1],2.82 [at 135.7 µM] (active)
CCCCC[C@H](O)CCCC(=O)O,fold fluorescence,[1],4.65 [at 265.6 µM] (inactive)
CCCCCCOC(=O)C1(O)CC2OC1(C)n1c3ccccc3c3c4c(c5c6ccccc6n2c5c31)C(=O)NC4 (stereo unspecified),fold fluorescence,[1],4.72 [at 9.3 µM] (inactive)
O=C(Nc1ncc([N+](=O)[O-])s1)c1ccc([N+](=O)[O-])c(Cl)c1,SSMD,[2],2.47
same,cell count,[2],7090
same,plate-normalised HSF1 focus index,[2],1.15 (inactive)
CCCCC[C@H](O)c1cccc(OCc2ccc3ccccc3n2)c1,fold fluorescence,[1],5.53 (inactive)
O[C@H]1C=C2CCN3Cc4cc5c(cc4C(C23)[C@@H]1O)OCO5 (stereo partly specified),fold fluorescence,[1],10.6 [at 174 µM] (inactive)
CCCCCCCCCCCCCCC[C@H](O)[C@@H](CO)NC(=O)CCCCCCC,fold fluorescence,[1],6.03 (inactive)
C[C@@H](/C=C/c1cccc(Oc2ccc(F)cc2)c1)N(O)C(N)=O,fold fluorescence,[1],6.07 [at 158.1 µM] (inactive)
CCCCOc1cc(C[C@H]2CNC(=O)N2)ccc1OC,fold fluorescence,[1],8.15 [at 179.6 µM] (inactive)
COC(=O)c1ccc(O)c(NC(=O)COc2ccc(C34CC5CC(CC(C5)C3)C4)cc2)c1,SSMD,[2],-6.52
same,cell count,[2],7200
same,plate-normalised HSF1 focus index,[2],0.766 (inactive)
CCOC(=O)C1=C(O)C(=O)N(c2ccccc2)C1,SSMD,[2],2.7
same,cell count,[2],7070
same,plate-normalised HSF1 focus index,[2],1.16 (inactive)
NC(=NCCC[C@H](N)C(=O)O)N[N+](=O)O,SSMD,[2],2.98
same,cell count,[2],7230
same,plate-normalised HSF1 focus index,[2],1.18 (inactive)
CCCCCCCC/C=C\CCCCCCCC(=O)OC[C@H](O)COP(=O)(O)O,fold fluorescence,[1],3.84 (inactive)
CCCCCCCCCCCCCCCC(=O)OC[C@@H](COP(=O)(O)O)OC(=O)CCCCCCCCCCCCCCC,fold fluorescence,[1],3.86 (inactive)
CC(=O)OCO[C@H](c1ccc2ccccc2c1)P(=O)(OCOC(C)=O)OCOC(C)=O,fold fluorescence,[1],4.04 [at 110 µM] (inactive)
COc1ccc(CCN(C)CCC[C@@](C#N)(c2ccc(OC)c(OC)c2)C(C)C)cc1OC,fold fluorescence,[1],7.65 [at 110 µM] (inactive)
C=CCNC1=C2C[C@H](C)C[C@@H](OC)[C@@H](O)[C@H](C)/C=C(\C)[C@@H](OC(N)=O)[C@H](OC)/C=C\C=C(/C)C(=O)NC(=CC1=O)C2=O,fold fluorescence,[1],7.27 [at 85.4 µM] (inactive)
CCCCCCCCCCCCCCCCCCOP(=O)(O)OC1CC[N+](C)(C)CC1,SSMD,[2],-3.23
same,cell count,[2],7160
same,plate-normalised HSF1 focus index,[2],0.793 (inactive)
C=CC[C@H]1/C=C(\C)C[C@@H](C)C[C@@H](OC)[C@@H]2O[C@](O)(C(=O)C(=O)N3CCCC[C@@H]3C(=O)O[C@@H](/C(C)=C/[C@H]3CC[C@H](O)[C@@H](OC)C3)[C@@H](C)[C@H](O)CC1=O)[C@@H](C)C[C@H]2OC,fold fluorescence,[1],13.5 [at 62.2 µM] (inactive)
O=C1Nc2ccc(-c3cccnc3)cc2/C1=C/c1ccc[nH]1,SSMD,[2],-1.39
same,cell count,[2],7060
same,plate-normalised HSF1 focus index,[2],0.916 (inactive)
CN(C)C[C@H](O)Cn1c2ccc(Br)cc2c2cc(Br)ccc21,fold fluorescence,[1],6.53 [at 117.3 µM] (inactive)
O=C(O)CCC/C=C\C[C@H]1[C@H](/C=C/[C@H](O)COc2cccc(C(F)(F)F)c2)[C@@H](O)C[C@H]1O,fold fluorescence,[1],4.62 (inactive)
CCCCC/C=C\C=C\[C@@H](O)CCCCCCCC(=O)O,survival,[3],108 (inactive)
same,fold fluorescence,[1],5.71 [at 1 µM] (inactive)
C[C@@H](COc1ccccc1)N(CCCl)Cc1ccccc1,fold fluorescence,[1],6.47 [at 164.6 µM] (inactive)
CCCCC[C@@H](O)/C=C/[C@H]1[C@H](C/C=C\CCCC(=O)O)[C@H](O)C[C@H]1O,fold fluorescence,[1],4.85 (inactive)
C/C=C/C/C=C/CCC(=O)[C@@H]1O[C@@H]1C(N)=O,fold fluorescence,[1],8.37 [at 223.9 µM] (inactive)
CC[C@@H](CO)Nc1nc(NCc2ccccc2)c2ncn(C(C)C)c2n1,parasite load remaining,[4],32.6% (inactive)
same,viability,[4],67.3%
same,fold fluorescence,[1],9.95 [at 141.1 µM] (inactive)
C=C1C(=O)O[C@@H]2C3OC3(C)CC/C=C(\C)CC[C@@H]12 (stereo partly specified),inhibition,[5],14.3%
same,score,[6],0.94
same,rescue above control,[7],8.2
same,cytochrome c release ratio,[8],0.54
same,inhibition of aggregation,[9],93.6%
same,glutamate uptake change,[10],-11%
same,aggregation suppression score,[11],0.572
same,fold fluorescence,[1],11.6 [at 201.4 µM] (inactive)
CO[C@H]1C[C@@H]2CC[C@@H](C)[C@@](O)(O2)C(=O)C(=O)N2CCCC[C@H]2C(=O)O[C@H]([C@@H](C)C[C@@H]2CC[C@@H](OCCO)[C@H](OC)C2)CC(=O)[C@H](C)/C=C(\C)[C@@H](O)[C@@H](OC)C(=O)[C@H](C)C[C@H](C)/C=C/C=C/C=C/1C,SSMD,[2],2.84
same,cell count,[2],6750
same,plate-normalised HSF1 focus index,[2],1.15 (inactive)
